ChEMBL document CHEMBL4513216, “Probing the Open Global Health Chemical Diversity Library for Multistage-Active Starting Points for Next-Generation Antimalarials” (ACS Infect Dis, 2020)
Screen size: about 69,000 compounds; about 8,600 (12%) showed an effect of 50% or more. Only a selection was taken, and strong results are over-represented in it overall.

The compounds below were run on Plasmodium berghei (assay: Screen against P. berghei liver stage (PbLuc), transformed with Luciferase, at 10uM). Conditions: tested at 10 uM.
Assay type: functional, HepG2
Compound `O=C(NC1CC1)N1CCC2(CC1)C(=O)NCCN2Cc1ccccc1` has an INHIBITION of 30.9%.
With `CC(C)C(=O)NC1CCCN(C(=O)c2ccccc2O)C1` (stereo unspecified) the INHIBITION was 8.64%.
`CNC(=O)N1CCOCC1c1c(C)nn(C)c1C` (stereo unspecified) was tested, and the INHIBITION was 28.7%.
In the case of `c1cc(-c2nnc3sc(CCN4CCCC4)nn23)ccn1`, the INHIBITION is reported as 46.1%.
Compound `COc1ccc([C@@H]2CN(Cc3cccnc3N)C[C@H]2NC(C)=O)cc1` has an INHIBITION of 23.9%.
With `CN(C)C(=O)N1CCOCC2(CCN(c3ccccn3)C2)C1` (stereo unspecified) the INHIBITION was -3.1%.
`Cc1cc(C)cc(CN2CCN(Cc3ccc4nonc4c3)CC2=O)c1` showed an INHIBITION of 37.6%.
Work on `COc1cc(C)sc1C(=O)NCCC(=O)N(C)Cc1ccccc1` yielded an INHIBITION of 66.3%.
Compound `Cc1nc2c(c(NCc3cc4ccccc4s3)n1)CCNCC2` has an INHIBITION of 46.1%.
For `CC1=CCN(C(=O)Nc2ccccc2N2CCOC2=O)CC1`, the INHIBITION was 32.5%.
For `CCc1ccc(S(=O)(=O)N2CCN(CCn3ccnc3)CC2)cc1`, the INHIBITION was 51.2%.
`Cn1nccc1-c1ccc2nc(C3CCN(CCO)CC3)nn2c1` gave an INHIBITION of 33.4%.
`CCc1nn(C)c(Cl)c1CN1CCCC2(C1)CN(C)C(=O)O2` (stereo unspecified) was tested, and the INHIBITION was 14.9%.
Compound `Cc1ccc(CC(=O)N2Cc3nccn3CC(CN(C)C)C2)cc1` (stereo unspecified) has an INHIBITION of 10.1%.
Work on `O=C(CC1CCCCC1)NC1CCCCNC1=O` (stereo unspecified) yielded an INHIBITION of -65.3%.
For `O=C(c1cccnc1)N1CCC2(CNS(=O)(=O)c3cnccc3O2)C1` (stereo unspecified), the INHIBITION was 37.5%.
Work on `O=C(COc1ccccc1)NCC1CC1` yielded an INHIBITION of 3.63%.
`O=C(Nc1cccnc1)[C@H]1CO[C@H]2CCN(c3ncc(F)cn3)C[C@H]2C1` showed an INHIBITION of 25.4%.
`O=C(NCC(O)c1ccc(F)cc1F)c1ccccc1F` (stereo unspecified) showed an INHIBITION of -57.9%.
`Cc1cccc(C(=O)N2Cc3ccccc3C3(CCN(C)CC3)C2)n1` gave an INHIBITION of 36.9%.
Compound `Cc1ncsc1-c1nnc(C2CCN(CC3CCCCC3)CC2)o1` has an INHIBITION of -18.4%.
`COc1ccccc1COCC(O)CN1CCC(c2ccn[nH]2)CC1` (stereo unspecified) showed an INHIBITION of 46.2%.
Compound `c1ccc(C(NCc2nnc(-c3ccco3)o2)C2CCC2)cc1` (stereo unspecified) has an INHIBITION of 50.8%.
`Cc1nc(CN2CCc3cc(C(=O)O)c(N(C)C)nc3CC2)cs1` showed an INHIBITION of 19.4%.
`CN(Cc1cscn1)C(=O)C(c1ccccc1)N1CCSCC1` (stereo unspecified) gave an INHIBITION of 60.3%.
In the case of `CCN(CC1CN(CC2CCC2)CCO1)c1cccnn1` (stereo unspecified), the INHIBITION is reported as 62.8%.
Compound `COc1cc(CNC(C)c2cccc(Cl)c2)cc(OC)c1OC` (stereo unspecified) has an INHIBITION of 63.7%.
`Cn1cc(CN2CCCC3(CCCN3S(C)(=O)=O)C2)cn1` (stereo unspecified) showed an INHIBITION of -3.41%.
With `CC(NCC(F)(F)F)c1ccc(S(C)(=O)=O)c(F)c1` (stereo unspecified) the INHIBITION was -45.3%.
`Cc1cc(=O)n2nc(CNc3cc(Cl)ccc3C)nc2[nH]1` gave an INHIBITION of 39.2%.
With `CCN1CCC(CC(=O)NCCc2nc(N)cc(O)n2)CC1` the INHIBITION was 0.348%.
